From PubChem
RAM network inh: inhibitors of the yeast RAM network, primary screen, dse1pr::URA3 reporter, 5-FOA selection | inhibition, % at 50 µM | S. cerevisiae dse1pr::URA3 reporter, 5-FOA growth OD615, 2 d; analog-sensitive cbk1-as2 kinase mutant strain | 190,000 tested, 1.8% active;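 active means inhibition above a set limit, 3 SD over mean compound inhibition, cut at about 8.4% in these data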;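 further: 0% = DMSO-only wells with no growth and 100% = 10 µM 1-NA-PP1 full growth; inhibition rescues growth on 5-FOA so higher OD means more RAM inhibition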
EP2 modulator: EP2 receptor modulators, cAMP readout, primary screen, cell-based, HTRF cAMP, PGE2 stimulation; Prostaglandin E2 receptor EP2 subtype (Homo sapiens), P43116; EP2-expressing cells, cAMP HTRF FRET, PGE2 co-stimulation; induction, % at 25 µM; 260,000 tested, 0.83% active; AID 940, 2007;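 active means compounds whose cAMP rise, as percent of the full-agonist control response, exceeds 60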;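 further: rat C6 glioma line stably carrying human EP2 under a CMV promoter; the protocol text gives 20 µM as final concentration; 100% = response of wells given 1 µM PGE2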
Target sequence (P43116 whole entry, looked up): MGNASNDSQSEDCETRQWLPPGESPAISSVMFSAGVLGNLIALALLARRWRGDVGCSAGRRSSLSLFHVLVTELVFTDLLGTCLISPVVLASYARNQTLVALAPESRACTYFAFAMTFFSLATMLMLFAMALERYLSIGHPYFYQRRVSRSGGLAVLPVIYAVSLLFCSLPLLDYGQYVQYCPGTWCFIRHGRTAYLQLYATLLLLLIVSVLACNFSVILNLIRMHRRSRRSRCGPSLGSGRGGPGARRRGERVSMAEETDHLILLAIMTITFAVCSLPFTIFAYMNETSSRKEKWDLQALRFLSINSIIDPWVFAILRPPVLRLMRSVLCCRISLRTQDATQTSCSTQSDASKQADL
PG9 Ab binder: binders of HIV-1 gp120 antibody PG9, primary screen, biochemical, TR-FRET; TR-FRET gp120-PG9 antibody binding; 360,000 tested, 0.43% active; HIV-1 gp120 / PG9 antibody interaction; inhibition, % at 6.7 µM; AID 624416, 2012; in the data active means inhibition above about 8.5%
PGE2 EP2 inh: human EP2 receptor antagonists, primary screen, TR-FRET cAMP, C6 glioma cells | Prostaglandin E2 receptor EP2 subtype (Homo sapiens), P43116 | C6 glioma cells expressing human EP2; cells stimulated with saturating PGE2 | inhibition, % at 25 µM | 260,000 tested, 0.52% active;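 active means percent inhibition above 40 after rounding to a whole number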;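 further: rat C6 glioma host cells with rolipram phosphodiesterase inhibitor present; the protocol text gives 20 µM as final concentration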
NR1D1 modulator: modulators of Rev-erb alpha DNA binding, primary screen, biochemical, FITC-DNA, fluorescence polarization, uHTS. activity, % at 10 µM. Nuclear receptor subfamily 1 group D member 1 (Homo sapiens), P20393. Rev-erbα–FITC-DNA binding, 90 min. 370,000 tested, 0.79% active;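 active means activity above about 14%, limit read from the data; passing the limit was not always enough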;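 further: 0% = DMSO wells with 35 nM protein and 100% = DMSO wells with 750 nM protein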
SKN-1 inh: suppressors of acrylamide-induced Pgst-4::GFP reporter in worms, primary screen, SKN-1 inhibitor project, whole organism, uHTS, GFP/RFP fluorescence ratio, strain VP596 | inhibition, % at 21.8 µM | 360,000 tested, 0.49% active | C. elegans VP596 Pgst-4::GFP/RFP ratio, 24 h;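 active means interference check ratio from 0.5 to 1.5 plus GFP to RFP signal ratio inhibition reaching or exceeding a fixed threshold, cut at about 30% in these data, passing the limit was not always enough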
EP2 cAMP induct: cAMP induction in EP2, EP4, beta2-AR and parental cells, confirmation, counter-screen for EP2 modulator project, cell-based, five parallel assays, C6 glioma, HEK293 | cAMP HTRF induction; plus low (about EC15) PGE2 agonist | 1,300 tested, 47% active | shares compounds with EP2 modulator | calls only at 20 µM (by protocol);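 active means cAMP induction above 50% in the main assay while under 30% in all four parallel counter assays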;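 further: rat C6 glioma cells stably expressing human EP2 receptor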
Starred values were filed as active, the others as inactive; i = inactive; nt = no result given; + = active, no number; ! = not active in a repeat. In the library only some 2.9% were active in any assay of this set; here they are far more common.

SMILES | RAM network inh | EP2 modulator | PG9 Ab binder | PGE2 EP2 inh | NR1D1 modulator | SKN-1 inh | EP2 cAMP induct
CCNc1nc(NCC)nc(SCCOc2ccc(C)cc2)n1 | -1 | 82* | -1 | 6 | 5 | 10 | +
COc1ccc2[nH]c(C)c(C(=O)CN3CCN(c4cnccn4)CC3)c2c1 | nt | -59 | nt | 1 | nt | nt | nt
O=C(COc1cccc2ccccc12)N1c2ccccc2CCc2ccccc21 | 2 | 66* | 0 | 11 | 3 | -7 | +
Cn1c(=O)[nH]c(=O)c2c1nc(CN1CCN(c3ccccc3F)CC1)n2CCCc1ccccc1 | 4 | 85* | -2 | 12 | -1 | 6 | i
O=C(CN1CCC(c2ccc(F)cc2)CC1)N1CCCCC1 | nt | -32 | nt | 7 | nt | nt | nt
CCc1ccc(Nc2cc(C)nc3ncnn23)cc1 | nt | nt | -2 | nt | 6 | 1 | nt
O=C(CSc1nc(-c2ccc(F)cc2)nc2ccc(F)cc12)Nc1cccc(C(=O)O)c1 | 2 | 47 | 8 | 14 | 2 | 11 | nt
O=C(O)c1nc2nc(Cl)c(Cl)nc2[nH]1 | nt | 63*! | 0 | 4 | 2 | 20 | i
COc1ccc(-c2noc(-c3ccccc3C(=O)Nc3cccnc3)n2)cc1 | 2 | 50 | -1 | 4 | 3 | 6 | +
Cc1ccc(S(=O)(=O)N2CCN(CC(=O)NC3CCCCC3)CC2)cc1 | nt | -8 | nt | 17 | nt | nt | nt
CCOc1ccc(OCC)c(NC(=O)CN2CCN(c3cccc(C)c3)CC2)c1 | 1 | 73* | -1 | nt | 0 | 12 | +
Cc1cccc(C)c1OCC(O)Cn1nnc2ccccc21 (stereo not drawn) | 1 | 11 | -1 | 5 | -1 | -6 | nt
CC(C)Oc1nc(-c2ccccc2O)nc2ccccc12 | 7 | 80* | 0 | 10 | 1 | 3 | +
CC(=O)Nc1cc2c(cc1N)OCCO2 | nt | 0 | nt | 16 | nt | nt | nt
CCN1CCCC1CN(Cc1cc2cccc(C)c2[nH]c1=O)C(=O)Nc1ccccc1OC (stereo not drawn) | nt | -30 | nt | 13 | nt | nt | nt
c1cncc(-c2nc(N3CCCCCC3)c3ccccc3n2)c1 | 1 | 74* | 4 | nt | -3 | 6 | +
Cc1ccccc1NC(=O)c1oc(=O)c2ccccc2c1-c1ccccc1 | 5 | 44 | 0 | 10 | 0 | 18 | nt
CS(=O)(=O)c1ccc(C(=O)Nc2ccc(N3CCCCC3)cc2)c(Cl)c1 | 1 | -27 | -3 | 1 | 8 | -5 | nt
N#Cc1cn(-c2ccccc2)nc1-c1cc2ccccc2oc1=O | 1 | 65* | 0 | 8 | 22 | 16 | i
Cc1cc2ccccc2n2c(=O)n(CC(=O)N3CCOCC3)nc12 | nt | 3 | nt | 7 | nt | nt | nt
CCn1c(SCC(=O)Nc2ccccc2)nnc1-c1ccco1 | nt | -26 | nt | 13 | nt | nt | nt
CCN1CCN(c2ccc(NC(=O)c3ccc(F)cc3)cc2)CC1 | nt | -59 | nt | 9 | nt | nt | nt
COC(=O)N/N=C/c1ccc(OS(=O)(=O)c2ccc(C)cc2)c(OC)c1 | -1 | -18 | 0 | 4 | 2 | 7 | nt
CCOc1ccc(C2C(C(C)=O)=C(O)C(=O)N2CCC(=O)O)cc1 (stereo not drawn) | nt | 0 | nt | 3 | nt | nt | nt
CCC(c1nnnn1C1CCCC1)N(Cc1ccc(F)cc1)Cc1cc2ccc(OC)cc2[nH]c1=O (stereo not drawn) | nt | 24 | nt | 6 | nt | nt | nt
